For 68 molecules, inhibition results are on record in ChEMBL document CHEMBL3988442, “University of Dundee, Small-Polar-MMV Screening Library” (2021).

SMILES strings stand for the structures. Hit rate of the full screen: of about 68,000 compounds, about 25 (0.04%) showed an effect of 50% or more. The list comes from a sample in which strong results are over-represented; it also holds similar structures and randomly drawn compounds.

By inhibition is commonly meant the relative decrease from the control value, in per cent.

This assay concerns the target T1, Methionyl-tRNA synthetase, putative (Leishmania donovani (strain BPK282A1)) (UniProt E9BF75).
T1 sequence (whole entry): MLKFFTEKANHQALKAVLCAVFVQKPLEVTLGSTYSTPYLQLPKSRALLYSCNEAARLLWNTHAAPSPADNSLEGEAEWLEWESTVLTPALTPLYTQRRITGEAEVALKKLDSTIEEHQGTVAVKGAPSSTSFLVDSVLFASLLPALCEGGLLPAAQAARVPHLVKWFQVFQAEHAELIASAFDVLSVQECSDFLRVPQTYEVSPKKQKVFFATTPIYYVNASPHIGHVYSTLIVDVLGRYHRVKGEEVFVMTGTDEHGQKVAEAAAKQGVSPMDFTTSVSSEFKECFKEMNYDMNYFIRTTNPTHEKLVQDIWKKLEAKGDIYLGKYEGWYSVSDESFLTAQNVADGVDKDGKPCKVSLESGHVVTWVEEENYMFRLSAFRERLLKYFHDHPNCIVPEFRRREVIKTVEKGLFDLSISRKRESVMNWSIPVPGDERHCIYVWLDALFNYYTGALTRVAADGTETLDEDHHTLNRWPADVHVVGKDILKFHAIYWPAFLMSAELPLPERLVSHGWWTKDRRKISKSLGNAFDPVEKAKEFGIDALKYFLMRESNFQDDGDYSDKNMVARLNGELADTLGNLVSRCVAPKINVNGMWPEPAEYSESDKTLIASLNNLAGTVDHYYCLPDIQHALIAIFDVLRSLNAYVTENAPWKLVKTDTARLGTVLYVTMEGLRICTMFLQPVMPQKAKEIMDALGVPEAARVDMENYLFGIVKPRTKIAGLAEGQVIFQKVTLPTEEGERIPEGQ
Put plainly: Leishmania donovani Methionine tRNA synthetase (LdMetRS):v6. Primary screen assay. Format: functional. Also on record: conc 80 nM, time 150 minutes.
Consider `Cc1noc([C@@H]2CC[C@@H]3[C@@H](CCN3S(=O)(=O)c3ccccc3)O2)n1`, for which the inhibition was 21.6%. Turning to `c1coc(CN2CCO[C@H]3[C@H](OCC4CC4)CC[C@@H]32)c1`, the inhibition is 13.7%. Turning to `CC(C)c1nc(N2CCC(N3CCCC(O)C3)CC2)c2cnn(C)c2n1` (stereo not drawn), the inhibition stood at 14.7%. With `Cc1cnc(CN2C[C@H]3C[C@H](Oc4ccccc4)C[C@H]3C2)cn1` the figure was 0%; with `CCc1[nH]c2c(CNc3cncc(C(=O)OC)n3)cc(C)cc2c1C`, 123%; with `O=C(c1cc(F)cc(Cl)c1)N1CCN(CCO)[C@@H]2CS(=O)(=O)C[C@@H]21`, 3.31%. Turning to `CC(=O)N1[C@H](Cn2cncn2)C[C@@H]2CN(Cc3ccncc3)CC[C@@H]21`, the inhibition was 5.54%. As for `O=C(O)CC1COCCN1C(=O)C1(c2ccc(Cl)cc2)CCC1` (stereo not drawn), the inhibition was 52.2%.

As for `O=S(=O)(C1CC1)N1C[C@@H]2CN(Cc3ccoc3)CCO[C@@H]2C1`, the inhibition worked out at 8.7%.

`CN(C)C(c1ccccn1)[C@H]1CC[C@H](CNC(=O)C2CC2)CC1` (stereo partly drawn): the inhibition came to 16%. Turning to `O=C(c1ccco1)N1C(CN2CCOCC2)[C@]2(O)CC[C@H]1CC2` (stereo partly drawn), the inhibition amounted to 15.1%. For `O=C(C[C@@H]1COC[C@H]2CN(Cc3ccc(F)cc3)C[C@@H]12)N1CCCCO1`, the inhibition came to 12.9%. For `c1csc(CN2C[C@@H](n3cccn3)[C@H]3OCCC[C@H]32)c1`, the inhibition turned out to be 10.1%. With `CC(=O)N1CC[C@@]2(C(=O)Nc3ccccc3)CCN(S(C)(=O)=O)CC[C@@H]12` the figure was 8.93%; with `COC(=O)CNC(=O)c1cccc(C(=O)N(C)c2ccccc2)c1`, 95%; with `COCCN1CCN(Cc2ccc(F)c(C)c2)[C@H]2CS(=O)(=O)C[C@H]21`, 0.741%. With `O=C([C@@H]1C[C@H]2[C@H](CCN2Cc2nccs2)O1)N1CCOCC1`, the inhibition amounted to 12.4%. For `CC1COc2ccccc2N1C(=O)CCc1cscn1` (stereo not drawn), the inhibition is 59%. For the molecule `O=C1C[C@H]2CC[C@@H](CN1)N2C(=O)CCc1ccc2c(c1)OCO2`, the inhibition was 17%.

For `NC(=O)c1ccc(OCC(=O)N2CCCC2c2ccc[nH]2)cc1` (stereo not drawn), the inhibition came out at 15.5%. On to `O=C1NC[C@]2(CC[C@@H](C(=O)N3CCC(O)CC3)CC2)Oc2ccccc21`, for which the inhibition was found to be 17.4%. Regarding `CNc1cc(-c2ccc(COCCN)cc2)c2cc[nH]c2n1`, the inhibition is 33.4%. As for `CC(C)c1nc(N2CCC(N3CCSCC3)CC2)c2cnn(C)c2n1`, the inhibition was 12.3%.

On to `CC(C)Cc1ncc(CNc2cnccc2CO)s1`, for which the inhibition was 121%. Consider `Cc1nonc1CC(=O)N1C[C@@H]2CC[C@H](C1)N(Cc1ccccc1)C2=O`, for which the inhibition was 6.88%. As to `CC(C)N1CCN(c2ccc3ccc(C(=O)NC4CCCC4)cn23)CC1`, the inhibition was determined as 30.2%. With `Cc1cnccc1CN(C)C(=O)c1ccc(Cn2cnnn2)cc1`, the inhibition worked out at 2.48%. With `O=S(=O)(NCCSc1nncn1C1CC1)c1ccccc1` the figure was 3.73%; with `O=C(N1CCOCC1CO)C1(c2cccs2)CCCC1` (stereo not drawn), 8.7%; with `CC(C)CCNc1nnc(C(C)C)s1`, 80.1%. With `CN1CCC(CO[C@H]2CN(C(=O)c3cccn3C)[C@@H]3COC[C@H]23)CC1` the figure was 8.4%; with `Cc1cnn(CCNCc2c(C)nn(CCO)c2C)c1`, 105%; with `Cc1ccc(S(=O)(=O)N2C[C@H]3C[C@H](NC(=O)c4ccn(C)n4)[C@H]3C2)cc1`, 11.3%.

For the molecule `CS(=O)(=O)NC[C@]12COC[C@H]1CN(Cc1ccc3c(c1)OCO3)C2`, the inhibition is 15.2%. Consider `CN(C(=O)c1cccc(C(=O)NCC(F)(F)F)c1)c1ccccc1`, for which the inhibition is 3.94%. With `O=C(c1ccsc1)N1C[C@H](N2CCOCC2)[C@@H]2OCCC[C@@H]21` the figure was 13.9%; with `CN1CCCC[C@@H]2[C@H]1[C@@H](c1ccccc1)CCN2C(=O)c1ccncc1`, 12.5%; with `COCCCN1C(=O)CC[C@H]2CN(c3cnc4ccccc4n3)CC[C@H]21`, -5.03%. `O=C(NC1CC1)N1C[C@@H]2CCN(C(=O)c3cscn3)[C@@H]2C1`: the inhibition amounted to 0.546%. As for `CCCN1C[C@H]2CC[C@@H]1CN(c1nnc(C(C)C)s1)C2`, the inhibition was found to be 9.31%. Consider `CN(C)CCNC(=O)c1ccc2ccc(N(C)CC3CC3)n2c1`, for which the inhibition was found to be 25.3%. For `Cc1ncc(CNc2cnccc2CO)s1`, the inhibition is 11.8%. As for `O=C1N(Cc2ccccc2)C[C@H]2CN(Cc3ccccc3Cl)CCN12`, the inhibition turned out to be 12.1%. With `O=C1CC[C@H]2CN(c3ncccc3F)CC[C@H]2N1CCc1ccccc1`, the inhibition is -0.347%.

Take `Cc1cnn(CCNCc2c(C)nn(C)c2Cl)c1`: the inhibition was determined as 15.4%. With `CC(C)c1nc(N2CCC(N3CCCCCC3)CC2)c2cnn(C)c2n1` the figure was 56.4%; with `CNC1CCN(C2CCN(c3ccc(-c4ccco4)cc3)CC2)CC1`, 21%; with `CC(CN1CCCC1=O)NC(=O)c1ccc(-c2ccco2)[nH]c1=O` (stereo not drawn), 16.8%. In the case of `N#Cc1cccc(CN2C[C@H](OCC3CCOCC3)[C@H]3COC[C@H]32)c1`, the inhibition came to 14.8%. Regarding `Cc1nc(CN2C[C@@H]3CCCO[C@@H]3[C@H](NC(=O)CC3CC3)C2)cs1`, the inhibition came to 12.6%.

On to `COc1cccc(-c2noc3c2CN(c2nc(C)ncc2C)CC3)c1`, for which the inhibition amounted to 15%. Consider `COc1cccc(-c2noc3c2CN(c2ncnc4c2CCC4)CC3)c1`, for which the inhibition was found to be 52.3%. With `O=C(NCC1CCOCC1)[C@@H]1CC[C@@H]2[C@@H](CCN2Cc2ccncc2)O1` the figure was 19.3%. In the case of `Cc1cc(C)n(C2=NC(NCCC(C)C)c3c(sc4c3CCCC4)N2)n1` (stereo not drawn), the inhibition was determined as 16.4%.

For `CNC(=O)N1C[C@H]2C[C@H](C(=O)NCc3cccnc3)[C@@H](C1)O2`, the inhibition was 9.15%. As for `CCc1cc(CN2C[C@H]3CC[C@@H]2CN(C2Cc4ccccc4C2)C3)on1`, the inhibition amounted to 18.8%. As to `Cc1ncc(CN2CCOC(CNc3cccnn3)C2)s1` (stereo not drawn), the inhibition is 13.2%. With `COc1cccc(NC(=O)N2CC[C@@H]3CN(C)S(=O)(=O)[C@@H]3CC2)c1`, the inhibition was found to be -1.1%. Regarding `O=C(N[C@@H]1CN(c2ncccn2)[C@@H]2CCCO[C@@H]21)c1cscn1`, the inhibition is 13.6%. As to `CC1CCN(c2ccc(C(=O)N3CCCC3c3ccc[nH]3)cn2)CC1` (stereo not drawn), the inhibition came to 78.5%.

For `Cn1cc(CN2CC[C@H]3O[C@@H](C(=O)NC4CC4)CC[C@H]32)cn1`, the inhibition came to 3.76%. With `Cn1cc(CN2C[C@@H](N3CCCC3=O)[C@H]3OCCC[C@H]32)cn1` the figure was 6.57%. `CCC1=N[C@@]2(CC[C@@H]3CN(C(=O)NC(C)C)C[C@@H]32)C(=O)N1C`: the inhibition came out at 12.4%.

Regarding `CC1=N[C@@]2(CC[C@@H]3CN(CC4CC4)C[C@@H]32)C(=O)N1CC(C)C`, the inhibition is 14.9%.

`Cc1ccc(CN2CCC[C@]3(C(=O)O)CN(c4ncccn4)C[C@@H]3C2)o1`: the inhibition turned out to be 14.6%. Regarding `O=C(c1ccc[nH]1)N1C[C@H](OCc2cccnc2)[C@H]2COC[C@H]21`, the inhibition came to 16.2%. With `CCOCC(=O)N1CC[C@H]2OCC[C@@]2(COc2ncccc2F)C1`, the inhibition is 6.53%.

Take `CNc1ccnc(N2C[C@@H]3CC[C@H](C2)N(CCOC)C3=O)n1`: the inhibition is -4.82%.
